# Compound activity as filed in PubChem BioAssay.
# A selection: hits, their analogues and other compounds. The true share with any hit is near 28%.
# CYP2C9 inh: inhibitors of human CYP2C9. CYP2C9 Supersomes, luciferin-H conversion, luminescence. inhibition, % at 5 µM. 96,000 compounds, 20% hits. AID 777;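 active means blocking of liver enzyme CYP2C9 beyond about 50% at 5 µM, limit read from the data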
# Pyk2 oligo antag: Pyk2 (human) oligomerization antagonism | Q293 cells, Pyk2 FERM NanoBiT luminescence; hits give low values | z-score (the deposit names both 25 µM and 10 µM) | 99,000 compounds, 0.83% hits;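 active means Z-score of -3 or lower, scaled per plate to the spread of control and sample wells; inactive means z-score above -3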;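 further: negative z-score means lost luminescence so less FERM oligomerization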
# CYP2C9 act: increases human cytochrome P450 2C9 activity. 96,000 compounds, 1.4% hits. recombinant CYP2C9, luciferin-H conversion, luminescence; hits give high values; factor 1 = untreated enzyme, 0 = blocked. activation factor at 5 µM. AID 1024;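 active means activation factor of 2 or more for CYP2C9 at a 5 µM dose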;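 further: 0 = sulfaphenazole-blocked wells and 1 = vehicle-only wells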
# CYP2C19 inhib: blocks human cytochrome P450 2C19; CYP2C19 Supersomes, luciferin-H EGE luminescence, 30 min; AID 778; 96,000 compounds, 21% hits; inhibition, % at 5 µM; P33261;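 active means CYP2C19 inhibition above a set limit at 5 µM in the primary screen, cut at about 50% in these data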;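 further: plate controls were negative control wells for no effect and 2.5 mM tranylcypromine positive control for full effect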
# CYP2C19 act: activators of human cytochrome P450 2C19. P33261. recombinant CYP2C19, luciferin-H EGE luminescence; hits give high values; 0 = fully inhibited enzyme, 1 = untreated enzyme. activation factor at 5 µM. 96,000 tested, under 10 active;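 active means activation factor of at least 2 at 5 µM in the primary screen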;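 further: 0 = wells with 2.5 mM tranylcypromine and 1 = vehicle-only wells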
# Numbers without * were called inactive; nt = no result given.
SMILES,CYP2C9 inh,Pyk2 oligo antag,CYP2C9 act,CYP2C19 inhib,CYP2C19 act
O=C(NCCCN1CCN(c2ccccc2F)CC1)C1CCCN(S(=O)(=O)c2cnc[nH]2)C1 (stereo not drawn),33.9,nt,0.7,19.6,0.8
Cc1csc(SCC(=O)Nc2cc(S(=O)(=O)N3CCCC3)ccc2Cl)n1,53.5*,-0.1,0.5,31.0,0.7
CCCCC(=O)Nc1ccccc1C(=O)N1CCOCC1,nt,-1.4,nt,nt,nt
CCOC(=O)C1CCCc2c1[nH]c1c(C(=O)O)cccc21 (stereo not drawn),2.1,-0.24,1,9.5,0.9
O=C1C2C3C=CC(C3)C2C(=O)N1CNc1ccc(O)cc1 (stereo not drawn),-8.7,nt,1.1,-14.2,1.1
CN1CCc2c(sc3c2c(=O)n(-c2ccccc2)c2n[nH]c(=S)n32)C1,17.9,0.68,0.8,9.0,0.9
CCCC(=O)NC(C)c1nc2ccccc2n1C(C)C (stereo not drawn),5.9,nt,0.9,9.0,0.9
CCOC(=O)N1CCN(CCC(=O)Nc2ccccc2OC)CC1,nt,-1.02,nt,nt,nt
Cc1cc2c(n1-c1ccc(Br)cc1)CC(C)(C)CC2=O,2.7,-0.08,1,67.4*,0.3
COc1cccc(NC(=O)c2nnn(CCc3ccccc3)c2N)c1,91.8*,nt,0.1,73.2*,0.3
O=C(Nc1ccc(N2CCOCC2)cc1)C1CCCN(S(=O)(=O)c2cccc(C(F)(F)F)c2)C1 (stereo not drawn),12.1,0.11,0.9,63.2*,0.4
Cn1c(=O)c2c(nc(N3CCN(Cc4ccccc4)CC3)n2CCCc2ccccc2)n(C)c1=O,30.7,-0.4,0.7,68.1*,0.3
COC(=O)C1=C(CSCc2ccco2)NC(=O)NC1c1cc(C)ccc1C (stereo not drawn),79.7*,-0.02,0.2,91.0*,0.1
CCOC(=O)C1=C(C)Nc2nnnn2C1c1c[nH]c2ccccc12 (stereo not drawn),84.0*,nt,0.2,90.2*,0.1
COc1ccc(C2C3=C(CC(C)(C)CC3=O)Oc3ncn(Cc4ccco4)c(=N)c32)cc1 (stereo not drawn),4.8,0.34,1,-6.8,1.1
CC(C)(C)n1nnnc1C(c1ccc(Cl)cc1)N1CCCc2ccccc21 (stereo not drawn),76.3*,-1.82,0.2,83.5*,0.2
CCn1c(Cc2cccn2C)nnc1SCC(=O)c1ccc(C)cc1,27.4,0.83,0.7,46.7,0.5
CCOc1cc(NC(=S)Nc2ccccc2)c(OCC)cc1NC(=O)c1ccc(OC)cc1,68.9*,-0.28,0.3,48.4,0.5
COc1ccc(CNn2c(-c3cccc(C)c3)nc3ccccc3c2=O)cc1OC,21.7,-1.05,0.8,80.8*,0.2
COC(=O)c1cnc2c(C(F)(F)F)cccc2c1OC,-1.7,0.1,1,28.6,0.7
CC(NC(=O)C12CC3CC(CC(C3)C1)C2)C(=O)N/N=C/C1=C(N2CCOCC2)C(=C\c2ccccc2)/CC1 (stereo not drawn),nt,-0.12,nt,nt,nt
CC(Sc1ccc(Cl)cc1)C(=O)NCc1ccc2c(c1)OCO2 (stereo not drawn),99.5*,0.09,0,76.2*,0.2
CCCn1c2c(c(O)c(C(=O)Nc3ccc(OC)cc3)c1=O)CCCC2,79.2*,-1.36,0.2,6.5,0.9
CCOC(=O)N1CCN(C(=O)c2ccc(CN(c3ccccc3)S(C)(=O)=O)cc2)CC1,54.4*,-0.44,0.5,24.0,0.8
CCOc1ccc(S(=O)(=O)NCCCN2CCOCC2)c2ccccc12,-55.7,0.29,1.6,60.4*,0.4
SMILES,CYP2C9 inh,Pyk2 oligo antag,CYP2C9 act,CYP2C19 inhib,CYP2C19 act
Cc1cc(C)nc(-n2nc(C)cc2Nc2ccccc2)n1,-1.2,-0.82,1,9.5,0.9
CCOC(=O)c1c(-c2ccc(C)o2)csc1N,28.9,0.26,0.7,58.8*,0.4
COc1ccc2nc(-c3ccccc3)[nH]c2c1,39.4,-0.44,0.6,73.6*,0.3
COc1cc(NC(=O)c2nnn(Cc3ccc(SC)cc3)c2N)cc(OC)c1,13.4,nt,0.9,7.3,0.9
CCN(CC)C(=O)CN(c1ccc(C)cc1)S(=O)(=O)c1ccc(SC)cc1,31.4,-0.59,0.7,20.7,0.8
CCOC(=O)c1cc2oc(C(c3nnnn3C3CCCCC3)N3CCOCC3)cc2[nH]1 (stereo not drawn),nt,0.79,nt,nt,nt
CC1=C(C(=O)Nc2ccccc2)C(c2ccc(C)o2)n2ncnc2N1 (stereo not drawn),2.1,-0.59,1,-0.7,1
Cc1ccc(C2C(C#N)=C(N)Oc3c2oc(CO)cc3=O)o1 (stereo not drawn),-3.1,-0.26,1,-13.2,1.1
S=C(NCc1cccnc1)Nc1ccc(Cl)cc1,35.2,1.09,0.6,38.6,0.6
O=C1C(Oc2ccccc2)C(c2cccs2)N1Cc1ccc2c(c1)OCO2 (stereo not drawn),-21.4,-2.4,1.2,25.9,0.7
